# Reference: PubChem BioAssay AID1650 (Southern Research Specialized Biocontainment Screening …, 2009)
# Measured potencies and affinities stand elsewhere. A number with no mark means an inactive call. How the calls were made is not given here.
# Assay: mammalian cell viability reduction – secondary assay, cytotoxicity control for West Nile virus antiviral project, dose response (AID 1650)
# Conditions: Mammalian host cell viability, cytotoxicity counter-screen; series mostly up to 10 µM; viability: at the top concentration
row,Compound,viability
1,CN(C)CCNc1ncnc2c1sc1nc(-c3ccccc3)c3c(c12)CCCC3,78.4%
2,CC1CCCN(Cc2c(O)ccc3c(=O)c(-c4nc5ccccc5s4)c(N)oc23)C1 (stereo not given),83.4%
3,CCCCCCn1c(SCC(=O)Nc2cc(C)on2)nc2ccccc2c1=O,71.4%
4,COc1ccc(C(=O)CSc2nnc(-c3ccc(S(=O)(=O)N4CCOCC4)cc3)o2)cc1,93.2% [at 20 µM]
5,C=CCn1c(SCc2csc(-c3ccc(Cl)cc3)n2)nnc1-c1ccccc1OC,73% [at 20 µM]
6,O=C(Nc1cccc(Cl)c1)Nc1cc(S(=O)(=O)N2CCCCC2)ccc1Cl,70.3% [at 20 µM]
7,Cc1ccc(-n2ncc(C(=O)Nc3ccc(Cl)cc3)c2C2CCNCC2)cc1C,82.5% [at 20 µM]
8,Cc1ccc(C)c(CN2C(=O)c3ccccc3S(=O)c3ccc(C(=O)NCCCN4CCCC4)cc32)c1 (stereo not given),76.6%
9,CCc1ccc(NC(=O)CSc2nc3ccccc3c(=O)n2CCCC(=O)NCCCN2CCOCC2)cc1,86.5% [at 20 µM]
10,CN1C2CCC1/C(=C\c1ccccc1)C(=O)/C2=C\c1ccccc1,71.7%
11,N#Cc1c(N)nc2c3c(sc(=N)c2c1N)NC(=O)CC3c1ccccc1Cl (stereo not given),93.5%
12,COc1ccc(CNCCC(c2ccc(OC(C)C)cc2)c2ccccc2OC)cc1OC (stereo not given),70.5% [at 20 µM]
13,CCCN1CCN(CCCNC(=O)c2ccc3nc(N4CCC(C)CC4)sc3c2)CC1,84.4%
14,O=C(CNC(=S)N(Cc1ccccc1F)C1CCCCC1)NCC1CCCO1 (stereo not given),82.8%
15,Cn1cnc([N+](=O)[O-])c1Oc1cccc2ccccc12,83.1%
16,Cc1ccc(S(=O)(=O)NCc2ccc(C(=O)NCCCN3CCC(Cc4ccccc4)CC3)cc2)cc1,82.9% [at 20 µM]
17,O=[N+]([O-])c1nn(-c2ccccc2)n(O)c1=NC1CCN(Cc2ccccc2)CC1,83.1% [at 20 µM]
18,COc1ccc(/C=C2/SC(=S)N(CCC(=O)N3CCN(C)CC3)C2=O)cc1,83.4%
19,CC(C)c1ccc(/C=C/C(=O)Nc2ccc(CN3CCOCC3)cc2)cc1,78.1% [at 20 µM]
20,O=[N+]([O-])c1cc(-c2nnc(Nc3ccc(O)cc3)c3ccccc23)ccc1N1CCOCC1,73.3% [at 20 µM]

row,Compound,viability
1,CN1CCN(c2nc(Nc3ccc(F)cc3)nc(Nc3ccc(F)cc3)n2)CC1,76%
2,CCOC(=O)c1nn(-c2ccccc2)c2nc(-c3ccc(OC)cc3)c(C#N)c(=O)n12,94.6%
3,Cc1cccc(OCC(O)Cn2c(=N)n(CCN3CCCCC3)c3ccccc32)c1 (stereo not given),70.1% [at 20 µM]
4,CCCCCn1c(N2CCC(Cc3ccccc3)CC2)nc2c1c(=O)[nH]c(=O)n2C,71.8%
5,Cc1ccc(OCC(O)Cn2c(=N)n(CCN3CCCCC3)c3ccccc32)cc1 (stereo not given),79.3%
6,CCOC(=O)c1c(CSCc2ccccc2)oc2ccc(O)c(CN(C)C)c12,81.7% [at 20 µM]
7,COc1cc(C2c3c(oc4cc(C)c(C)cc4c3=O)C(=O)N2c2cc(C)ccn2)ccc1O (stereo not given),84.1%
8,CCCCn1c(=N)n(CC(O)COc2ccc(C)cc2)c2ccccc21 (stereo not given),84.4%
9,Cc1coc(NC(=O)CSc2nc(-c3ccncc3)cc(C(F)(F)F)c2C#N)n1,82.6%
10,CCc1ccc2nc(N(CCCN(C)C)C(=O)c3ccc(S(=O)(=O)N4CCCc5ccccc54)cc3)sc2c1,82.3%
11,COc1cc(CNC(C)(C)CO)cc(Br)c1OCc1ccc(Cl)cc1,81.2%
12,CCCCOc1ccc(C(=O)N/N=C/c2ccc(OCCN3CCCCC3)c(OC)c2)cc1,95.5% [at 20 µM]
13,CCOC(=O)c1c(NC(=O)CN(C)C2CCN(C)CC2)sc(C(=O)Nc2ccccc2)c1C,84.1% [at 20 µM]
14,COc1ccc(-n2cc(CNCCCn3ccnc3)c(-c3cccc(F)c3)n2)cc1,91.3% [at 20 µM]
15,Cc1nn(CC(=O)NCc2ccc(OC(C)C)cc2)c(=O)c2cc(-c3ccccc3)nn12,89.4% [at 20 µM]
16,Cc1cc(F)ccc1N1CCC(N2CCN(C(C)C)C(CCO)C2)CC1 (stereo not given),89.4% [at 20 µM]
17,COc1ccc(-c2csc(NC3OC(=O)c4ccccc43)n2)cc1 (stereo not given),89.2% [at 20 µM]
18,COc1cc(/C=C/C(=O)c2ccc(NS(=O)(=O)c3ccc(C)cc3)cc2)cc(OC)c1O,75.7%
19,CCn1nc(C)c(CN2CCc3c([nH]c4ccccc34)C2c2ccc(F)c(OC)c2)c1C (stereo not given),87.8% [at 20 µM]
20,Cc1ccc(Sc2nnc(Cc3ccccc3)c3ccccc23)cc1,81.4%
